In PubChem BioAssay (NCI):
About 83,000 compounds went through this panel and 20% of them were active in at least one assay; those are over-represented in the sample as a whole.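 For each line, cells grew in 96-well plates with the test compound present at a single concentration for 48 hours.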 A number with no mark means an inactive call. Active and inactive are the calls of the source. Rule for the calls: active = growth percent below 10; inactive = the rest.

Experiments:
Assay in all cases: NCI-60 one-dose screen, 48 h (100 = growth as untreated, 0 = no growth, -100 = all killed)
Conditions in all cases: 10 µM unless noted
SK-MEL-2 melanoma = tested on: SK-MEL-2 melanoma
EKVX NSCLC = tested on: EKVX NSCLC
SN12C renal = tested on: SN12C renal
UO-31 renal = tested on: UO-31 renal
TK-10 renal = tested on: TK-10 renal
CAKI-1 renal = tested on: CAKI-1 renal
A498 renal = tested on: A498 renal
CCRF-CEM leukemia = tested on: CCRF-CEM leukemia
MOLT-4 leukemia = tested on: MOLT-4 leukemia
SR leukemia = tested on: SR leukemia
RPMI-8226 leukemia = tested on: RPMI-8226 leukemia
OVCAR-8 ovarian = tested on: OVCAR-8 ovarian
OVCAR-5 ovarian = tested on: OVCAR-5 ovarian
OVCAR-4 ovarian = tested on: OVCAR-4 ovarian
IGROV1 ovarian = tested on: IGROV1 ovarian
OVCAR-3 ovarian = tested on: OVCAR-3 ovarian
HS 578T breast = tested on: HS 578T breast
NCI/ADR-RES ovarian = tested on: NCI/ADR-RES ovarian
ACHN renal = tested on: ACHN renal
SK-OV-3 ovarian = tested on: SK-OV-3 ovarian

Row | Structure (SMILES) | growth (SK-MEL-2 melanoma) | growth (EKVX NSCLC) | growth (SN12C renal) [%] | growth (UO-31 renal) | growth (TK-10 renal) [%] | growth (CAKI-1 renal) | growth (A498 renal) | growth (CCRF-CEM leukemia) | growth (MOLT-4 leukemia) | growth (SR leukemia) | growth (RPMI-8226 leukemia) | growth (OVCAR-8 ovarian) [%] | growth (OVCAR-5 ovarian) | growth (OVCAR-4 ovarian) | growth (IGROV1 ovarian) | growth (OVCAR-3 ovarian) | growth (HS 578T breast) | growth (NCI/ADR-RES ovarian) | growth (ACHN renal) | growth (SK-OV-3 ovarian)
1 | O=C(NNc1nc2cc(F)ccc2n2cccc12)c1ccncn1 | 26.4% | 11.2% | 21.3 | 18.6% | 31.7 | 16.5% | 14.6% | 8.88% (active) | 11.7% | 8.74% (active) | 16.8% | 18.7 | 45% | -6.78% (active) | 15.5% | 5.01% (active) | 42.8% | 5.87% (active) |  | 
2 | C=C(C=O)[C@@H]1CC[C@]2(C)[C@H](CC=C3[C@H]4[C@@H](C)[C@H](C)CC[C@]4(C(=O)OC)CC[C@]32C)[C@@]1(C)CCC#N | -27.6% (active) | 15.2% | 12.9 | -83.5% (active) |  | 3.89% (active) | 81.1% | 10.7% | 1.4% (active) | 0.262% (active) | -11.9% (active) | 20.1 | 2.05% (active) | 20.1% | -2.63% (active) | -58.2% (active) | -14.4% (active) | 8.1% (active) | -71.9% (active) | 69.7%
3 | CC(Nc1c(C#N)cnc2ccc(-c3cnc(N)nc3)cc12)c1ccccc1 (configuration not stated) | 2.77% (active) | 0.82% (active) | 14.7 | 7.41% (active) |  | 1.74% (active) | -38.6% (active) | 19.1% | 2.96% (active) | 14% | -11% (active) | 21.3 | 23.5% | 16.5% | -16% (active) | 15.3% | -22.5% (active) | 19.3% | 14.6% | -0.597% (active)
4 | COc1cc(OC)cc(C(=O)Nc2cccc(C#Cc3cccc4[nH]nc(N)c34)c2)c1 | -24.2% (active) | 61.1% | 30.4 | 32.2% | 54.3 | 24.5% | -19.2% (active) | 13% | 20.5% |  | 18.6% | 31.2 | 39.5% | 53.9% | 20.4% | 12.2% | -21.9% (active) | 34.2% |  | 39.1%
5 | Cn1ccnc1C(=O)/C=C/c1ccc(CNC(=O)c2ccc(F)cc2)cc1 | 105% | 53.5% | 20 | 34.9% | 75 | 48% | 63.7% |  | 9.84% (active) | 8.69% (active) | 13% | 47.1 | 17.4% | 42% | 23.1% | 15.1% | 40.4% | 18.9% |  | 77.8%
6 | C=C(C=O)[C@@H]1CC[C@]2(CO)CC[C@]3(C)[C@H](CC[C@@H]4[C@@]5(C)CCCNC(C)(C)[C@@H]5CC[C@]43C)[C@@H]12 | 99.5% | 88.2% | 54.6 | 78.3% | 125 | 67.5% |  | 2.49% (active) | 28% | 3.73% (active) |  | 50.8 | 88.7% | 87% | 52.8% | 3.49% (active) | 71.8% | 65.3% |  | 104%
7 | c1cn2c(ccc3nc(-c4cn[nH]c4)c4c(c32)CCCC4)n1 | -5.11% (active) | 90.2% | 59.2 | 23% | 30.8 |  | -4.01% (active) | 81.2% | 83.4% |  | 80.7% | 57.1 | 99.4% | 77.9% | 45.3% |  | 31.5% | 77.3% |  | -10.1% (active)
8 | CC(=O)c1nnn(-c2c(C(=O)n3nc(C)cc3C)sc(=S)n2-c2ccccc2)c1C | 108% | 90.7% | 103 | 79.8% |  | 91.8% | 94.9% | 101% | 94.9% | 109% | 101% | 103 | 120% | 100% | 95.6% | 115% | 113% | 111% | 102% | 108%
9 | CC(C)(C)c1ccc(C(=O)Nc2sc3c(c2C(N)=O)CCC(O)C3)cc1 (configuration not stated) | 80.3% | 62.9% | 74.8 | 49.1% | 82.8 | 5.67% (active) |  | 53.1% | 56.4% | 25.8% | 16.3% | 43.4 | 66.5% | 68.5% | 44.9% | 55.3% | 82.9% | 49.9% |  | 70.1%
10 | CNC(=O)c1c(NC(=O)c2ccccc2C(F)(F)F)sc2c1CCC(=O)C2 | 88.1% | 23.9% | 62.1 | 3.82% (active) | 26.2 | 0.09% (active) | 80.4% | 11.9% | 18.3% | 29% | -0.77% (active) | 24.6 | 23.2% |  | 36.6% | 11.2% | 40% | 28.1% |  | 95.7%
11 | CC(=O)Nc1cccc(Nc2nc(N[C@H](C)c3ccccc3)c3ccccc3n2)c1 | 73.6% | 52% | 53.9 | 40.5% | 68.1 | 35.8% | 22.8% |  | 16.8% | -7.47% (active) | -20.3% (active) | 74.8 | 70.6% | 34.9% | 51.8% | 55.9% | 80.5% | 39.1% |  | 94.8%
12 | C/C(=N\O)[C@H]1C[C@]23CC[C@]4(C)[C@H](CC[C@@H]5[C@@]6(C)CC/C(=N/O)C(C)(C)[C@@H]6CC[C@]54C)[C@H]2[C@H](C)C1(C)OC3 | 110% | 70.9% | 91.5 | 67% | 73.7 | 65.2% | 72% | 101% | 98.7% | 98.7% | 124% | 106 | 105% | 82.8% | 86.2% | 113% | 104% | 113% |  | 122%
13 | CNC(=O)c1cc(-n2ccc3cc(NC(=O)Nc4ccc(N5CCOCC5)c(C(F)(F)F)c4)ccc32)ccn1 | 68.8% | 65.4% | 55.3 | 35.2% | 61.3 | 41.3% | 70.7% |  | 13.8% | 9.16% (active) | -26.7% (active) | 60.6 | 65.1% | 40.6% | 32.3% | 76.4% | 32.2% | 47.9% |  | 102%
14 | COc1ccc(-c2cc(-c3ccc(Cl)cc3)c(C#N)c(=O)n2Cc2ccc(C(=O)O)cc2)cc1 | 61.9% | 98.2% | 103 | 68.1% | 116 | 70.3% | 83% | 30.7% | 53.1% | 28.9% | 79.9% | 99 | 105% | 88.6% | 96.9% | 6.02% (active) | 31.9% | 83.6% |  | 114%
15 | NC(N)=Nc1ccc(Oc2cccc(Nc3ccc(Cl)c(C(F)(F)F)c3)c2)cc1 | 83.7% | 36.1% | 27.1 | 76.2% |  |  | 36.7% | 17.5% | 17.8% | -26.4% (active) | 33.7% | 68.6 | 58.8% | 55.6% | 17.2% | 35% | 52% | 91.6% | 74% | 82.6%
16 | O=S(=O)(Nc1ccc2c(c1)OCO2)c1ccc(-c2cnc(C3CC3)o2)cc1 | 53.5% | 43.2% | 36.8 | 45.5% |  | 40.8% |  | 27% | 31.5% | 26.6% |  | 46.8 | 60.7% | 36.3% | 40.6% | 7.46% (active) | 45.5% | 16.6% | 43.6% | 62.1%
17 | O=S(=O)(NCCCNc1nccc(-c2[nH]c(-c3ccccc3)nc2-c2ccc(Cl)c(O)c2)n1)c1cccc2ccccc12 | -4.81% (active) | 46.2% | 24 | 20.2% |  | 39.5% | 71.9% | 20% | 18.7% | 17.8% | 9.64% (active) | 27.1 | 67.1% | 56.9% | 28.7% | 18.7% | 44% | 34.6% |  | 68.5%
